Drawing on PubChem BioAssay AID488969 (Vanderbilt High Throughput Screening Facility, 2010), this text covers z-score for 71 molecules.

The full ranking holds about 110,000 compounds; the median of “z-score” is about -0.1, and the highest 2% start at about 2. Shown is part of a subset that was picked to be rich in the highest values. Calls of active or inactive are those of the source.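 The calls were made as follows: active = z-score in the third read window above 3 or below -3; inactive = the rest.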

Sequence of Metabotropic glutamate receptor 8 (Rattus norvegicus) (P70579 whole entry, looked up): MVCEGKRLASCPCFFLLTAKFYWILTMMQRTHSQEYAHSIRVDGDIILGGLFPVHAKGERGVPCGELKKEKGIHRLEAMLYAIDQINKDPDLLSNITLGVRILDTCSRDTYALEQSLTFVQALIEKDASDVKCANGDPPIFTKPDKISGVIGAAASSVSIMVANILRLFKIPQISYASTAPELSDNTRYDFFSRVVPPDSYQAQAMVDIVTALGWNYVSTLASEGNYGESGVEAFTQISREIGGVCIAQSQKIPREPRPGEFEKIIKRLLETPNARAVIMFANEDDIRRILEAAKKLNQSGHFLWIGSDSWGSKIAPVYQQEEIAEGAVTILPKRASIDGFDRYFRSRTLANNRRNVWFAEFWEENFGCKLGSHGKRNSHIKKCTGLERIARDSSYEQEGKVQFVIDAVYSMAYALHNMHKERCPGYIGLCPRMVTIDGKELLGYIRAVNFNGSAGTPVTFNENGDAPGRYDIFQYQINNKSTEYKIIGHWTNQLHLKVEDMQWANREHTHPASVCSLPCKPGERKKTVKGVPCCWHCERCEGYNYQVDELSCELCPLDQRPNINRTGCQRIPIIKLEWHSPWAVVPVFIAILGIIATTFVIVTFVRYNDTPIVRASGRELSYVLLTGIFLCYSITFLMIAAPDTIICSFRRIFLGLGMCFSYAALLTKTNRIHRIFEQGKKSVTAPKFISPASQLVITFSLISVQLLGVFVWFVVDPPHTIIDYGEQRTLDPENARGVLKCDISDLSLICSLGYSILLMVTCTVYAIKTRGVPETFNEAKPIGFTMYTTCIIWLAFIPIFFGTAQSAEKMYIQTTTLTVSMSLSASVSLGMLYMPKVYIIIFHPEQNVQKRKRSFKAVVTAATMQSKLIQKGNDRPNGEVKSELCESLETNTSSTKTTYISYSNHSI

The experiment addresses Metabotropic glutamate receptor 8 (Rattus norvegicus) (UniProt P70579). Description: mGluR8 Gi/Go-coupled signaling modulation – cell-based, rat, thallium flux, HTS, primary screen (AID 488969). To be noted: HEK293 rat mGluR8, GIRK (G protein-gated inwardly rectifying potassium channel) thallium flux, FluoZin2; at 10 µM; stronger effect = higher value; submaximal glutamate (EC20) added with thallium.
In the case of `Cc1ccc(N(CC(=O)N2CCOCC2)S(=O)(=O)c2ccccc2)cc1`, the z-score was 0.464.

Molecule `CN(C1CCS(=O)(=O)C1)S(=O)(=O)c1ccc(C2CCCCC2)cc1` (stereo unspecified) came in with a z-score of 0.314.

As to `O=C(NNC(=O)c1sccc1-n1cccc1)c1ccc(Cl)cc1`, the z-score was 3.06 (active).

The molecule `Cc1ccc(-c2nn(C)c(=O)c3ccccc23)cc1CNS(C)(=O)=O` returned a z-score of -0.0971.

As for `COc1ccccc1NC(=S)NCCc1ccc(Cl)cc1`, the z-score was 3.06 (active).

Consider `CCN(CC)CCCn1c(=S)[nH]c2ccc(Cl)cc2c1=O`, for which the z-score is 0.0726.

Consider `CCC/C(=N/NC(=O)c1cccc(Cl)c1)c1ccccc1`, for which the z-score was 5.45 (active).

As for `O=C(C(=O)N1CCc2ccccc2C1)c1cn(CC(=O)N2CCCCC2)c2ccccc12`, the z-score was -0.582.

The molecule `Cc1ccc(NC(=O)CN2CCC(C(=O)c3ccc4c(c3)OCCO4)CC2)cc1` yielded a z-score of -0.152.

On to `Cc1ccc(N(CC(=O)NCc2cccnc2)S(C)(=O)=O)cc1C`, for which the z-score is 0.196.

`CCc1ccc(NC(=O)COn2nnc3ccc(S(=O)(=O)N(C)C)cc32)cc1` had a z-score of -0.27.

Take `Cc1ccccc1N1C(=O)C(Oc2ccc(Cl)cc2)C1CNCCCOC(C)C` (stereo unspecified): the z-score came to 2.95.

On to `COc1ccc(C)cc1NC(=O)Nc1ccccc1`, for which the z-score is 11.5 (active).

Turning to `COCC(C)n1c(C)cc(C(=O)CSc2ccc(NC(C)=O)cc2)c1C` (stereo unspecified), the z-score is 0.445.

`Nc1nonc1C(=O)NCCNCc1ccccc1OCc1ccccc1F` registered a z-score of 1.61.

For `C=CCn1c(SCCOC)nc2c1c(=O)[nH]c(=O)n2C`, the z-score was -0.444.

As for `CC(=O)c1ccc(N2Cc3ccccc3/C2=N\C(=O)Nc2ccccc2)cc1`, the z-score is -0.211.

Molecule `COc1cccc(CSc2nc3ccccc3[nH]2)c1` came in with a z-score of 2.68.

On to `COc1cc(NC(=O)C(=O)NNC(=O)C2CCCCC2)c(OC)cc1Cl`, for which the z-score is 3.98 (active).

In turn, `CC(=O)Oc1c(C(=O)c2nnc(C)o2)c(=O)n(C)c2ccccc12` showed a z-score of -0.074.

In turn, `Cc1ccc(S(=O)(=O)n2cnc3cc([N+](=O)[O-])ccc32)cc1C` returned a z-score of 2.81.

`Cn1c(=O)c(NC(=O)c2ccccc2)c2n(c1=S)CCCCC2` yielded a z-score of -0.181.

Molecule `NC(=O)C(c1ncc(C(F)(F)F)cc1Cl)c1c(Cl)cccc1Cl` (stereo unspecified) registered a z-score of -0.197.

Consider `C=C(C)COc1ccc(-c2[nH]ncc2-c2ccccc2OC)c(O)c1`, for which the z-score is 0.603.

For `O=c1/c(=C/c2ccccn2)sc2nc3ccccc3n12`, the z-score is 0.539.

Consider `N#CC1(Cc2ccc([N+](=O)[O-])cc2)c2ccccc2C=CN1C(=O)c1ccccc1` (stereo unspecified), for which the z-score was found to be 2.08.

Molecule `Cn1c(/C=N/NC(=O)c2ccccc2)nc2ccccc21` registered a z-score of 0.298.

In the case of `Nc1nnc(C(=O)c2ccccc2N)s1`, the z-score is 4.29 (active).

`COc1ccc(C(=O)NCCC2=CCCCC2)cc1OC` came in with a z-score of -0.214.

Consider `Cc1cc2cc3c(cc2nc1SCc1ccc(C(=O)O)cc1)OCCO3`, for which the z-score is -0.554.

As for `O=C(Cc1ccccc1)Nc1nc(-c2cccs2)cs1`, the z-score stood at 2.99.

`CC(=O)Nc1c(-c2ccccc2)nc2ncccn12` registered a z-score of 2.69.

As to `CCCCc1ccc(NC(=S)Nc2ccc(Cl)c(S(=O)(=O)N(C)C)c2)cc1`, the z-score was 5.93 (active).

As to `O=[N+]([O-])c1ccccc1-c1cc(-c2ccccc2O)n[nH]1`, the z-score was -0.676.

`COc1ccc2cc(C(=O)NCCO)sc(=O)c2c1OC` displayed a z-score of -0.297.

For the molecule `CCOC(=O)c1cnc(-n2nc(C)cc2C)nc1Nc1ccccc1OC`, the z-score turned out to be 0.0785.

For `COc1ccc(OC)c(Nc2ccc(Nc3cc(OC)ccc3OC)nn2)c1`, the z-score was -0.125.

In the case of `COC(=O)CSc1nnc(-c2cccnc2)n1-c1cccc(OC)c1`, the z-score was 0.978.

In the case of `S=c1[nH]nc(-c2ccc3ccccc3n2)n1-c1ccc(Cl)cc1`, the z-score was 0.934.

Regarding `COc1ccc(/C=N/n2c(=S)n(C)c3ccccc32)cc1OC`, the z-score was 0.103.

`Cc1c(NC(=O)CSc2nccn2C)c(=O)n(-c2ccccc2)n1C` displayed a z-score of -0.0895.

As to `O=C(N/N=C/c1ccccn1)c1ccc(Br)cc1`, the z-score is 1.82.

As to `O=C1CC(N2CCN(c3nc4ccccc4s3)CC2)C(=O)N1c1cccc(F)c1` (stereo unspecified), the z-score was -0.276.

Regarding `COc1cccc(-c2nnc(-c3ccc(C(F)(F)F)cc3)o2)c1`, the z-score was -0.245.

`CC(=O)N1CCN(S(=O)(=O)c2cccc(C(=O)NC3CCCc4ccccc43)c2)CC1` (stereo unspecified) yielded a z-score of 0.0317.

For `CC(=O)Nc1ccc(NC(=O)CSCc2cnn(-c3ccccc3)c2-n2cccc2)cc1`, the z-score is -0.225.

For `N#CCCn1cc(/C=N/O)c(-c2ccccc2)n1`, the z-score came out at 0.0606.

In the case of `COc1ccc(Cc2c(N)nc(N)nc2N)cc1`, the z-score amounted to -0.264.

Regarding `CCN(CC)CCCn1c(=S)[nH]c2ccccc2c1=O`, the z-score was 0.126.

`O=C(CCNC(=O)Cn1ccc2ccccc2c1=O)NCCN1CCN(c2cccc(Cl)c2)CC1`: the z-score is -0.463.

On to `CCOc1ccccc1Nc1nnc(C)c(=O)[nH]1`, for which the z-score is -0.155.

`CC(C)N(C(=O)Nc1ccc2nccnc2c1)C(C)C`: the z-score is -0.935.

`Cc1cc(/C=C2\SC(=S)NC2=O)c(C)n1C` registered a z-score of -0.121.

Molecule `CC(C)(C)c1ccc(-c2cc(N)n[nH]2)cc1` registered a z-score of 0.498.

On to `CCc1ccc2[nH]c(=O)c(C(c3nnnn3Cc3ccco3)N3CCC(C)CC3)cc2c1` (stereo unspecified), for which the z-score is -0.27.

Consider `COc1ccc(-c2nnn(CCc3nn[nH]n3)n2)cc1`, for which the z-score was -0.103.

Molecule `CCOC(=O)CSc1nc2ccccc2c(=O)n1C1CCCC1` registered a z-score of 0.684.

In turn, `COCCn1c(C)cc(C(=O)COC(=O)c2cncc(Br)c2)c1C` returned a z-score of 0.145.

In the case of `COc1cccc(OC)c1OCCCCCc1c(C)n[nH]c1C`, the z-score was -0.231.

`CC(=O)NC(=S)Nc1ccc(-c2nc3ccc(C)cc3s2)cc1` had a z-score of 0.23.

Molecule `Cc1ccc(-c2cc(C(=O)Nc3ccccc3C)c3ccccc3n2)o1` showed a z-score of 0.279.

For `O=C(NCCCn1ccnc1)Nc1ccc(Cl)cc1Cl`, the z-score was -0.326.

Molecule `Fc1cc(F)c2nc(Nc3nc4cc5c(cc4s3)OCO5)sc2c1` came in with a z-score of 1.9.

For `Cc1nc(NCCc2ccc(F)cc2)c(C#N)c(C)c1[N+](=O)[O-]`, the z-score was -0.205.

In the case of `CC(C)(C)c1[nH]nc2c1C(c1ccccc1OC(=O)N1CCOCC1)C(C#N)=C(N)O2` (stereo unspecified), the z-score was -2.43.

`C1=C(CCNc2nnnn2-c2ccccc2)CCCC1` showed a z-score of -0.26.

`CC(=O)Oc1c(C(=O)c2nnc(C)o2)c(=O)n(Cc2ccccc2)c2ccccc12` returned a z-score of 2.07.

As for `CCC(=O)Oc1ccc(C(=O)Nc2cccc(C(=O)c3ccccc3)c2)cc1`, the z-score is 0.022.

Turning to `Cc1cc(S(=O)(=O)N2CCCC2)ccc1OCC(=O)N1CCOCC1`, the z-score was 0.0243.

On to `O=C(NCCO)NC(=S)c1ccccc1`, for which the z-score was -0.169.

`O=c1c2c(nc3c(-c4ccccc4)c[nH]n13)CCC2` displayed a z-score of -0.819.
